Assays:
Conditions in all cases: concentration: 1 μM, replicates: in singlicate; n = 1
AKT3 = test system: AKT3
ALK = test system: ALK
AMPK-alpha1 = test system: T1, AMPK-alpha1
T1 construct: gene PRKAA1

AMPK-alpha2 = test system: T2, AMPK-alpha2
T2 construct: gene PRKAA2

ANKK1 = test system: ANKK1
ARK5 = test system: T3, ARK5
T3 construct: gene NUAK1

ASK1 = test system: T4, ASK1
T4 construct: gene MAP3K5

ASK2 = test system: T5, ASK2
T5 construct: gene MAP3K6

AURKA = test system: AURKA
AURKB = test system: AURKB
AURKC = test system: AURKC
AXL = test system: AXL
BIKE = test system: T6, BIKE
T6 construct: gene BMP2K

BLK = test system: BLK
BMPR1A = test system: BMPR1A
BMPR1B = test system: BMPR1B
BMPR2 = test system: BMPR2
BMX = test system: BMX
BRAF = test system: BRAF
BRK = test system: T7, BRK
T7 construct: gene PTK6
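Also: KINOMEscan kinase panel screen.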

SMILES | %Inh (AKT3) [%] | %Inh (ALK) [%] | %Inh (AMPK-alpha1) [%] | %Inh (AMPK-alpha2) [%] | %Inh (ANKK1) [%] | %Inh (ARK5) [%] | %Inh (ASK1) [%] | %Inh (ASK2) [%] | %Inh (AURKA) [%] | %Inh (AURKB) [%] | %Inh (AURKC) [%] | %Inh (AXL) [%] | %Inh (BIKE) [%] | %Inh (BLK) [%] | %Inh (BMPR1A) [%] | %Inh (BMPR1B) [%] | %Inh (BMPR2) [%] | %Inh (BMX) [%] | %Inh (BRAF) [%] | %Inh (BRK) [%]
Nc1nc(-c2ccc3c(N)n[nH]c3c2)cc(N2CCCCC2)n1 [GSK2228768] | 0 | 14 | 0 | 0 | 3 | 0 | 0 | 9 | 0 | 14 | 23 | 0 | 56 | 4 | 0 | 0 | 0 | 0 | 0 | 0
N#Cc1ccc(Oc2ccc(Nc3ncnc4cc[nH]c34)cc2Cl)cc1 | 0 | 0 | 17 | 15 | 28 | 10 | 18 | 0 | 11 | 16 | 11 | 22 | 1 | 28 | 18 | 8 | 25 | 13 | 0 | 11
COc1ccc(NC(=O)Nc2ccc(C)c(-c3ccc(C(=O)Nc4ccncc4)cc3)c2)cc1 [GSK1398475] | 0 | 18 | 0 | 0 | 10 | 0 | 4 | 0 | 4 | 0 | 0 | 0 | 0 | 28 | 0 | 0 | 0 | 14 | 0 | 32
CCc1nc(-c2cccc(N(C)S(=O)(=O)c3ccccc3)c2)c(-c2ccnc(Nc3ccc(N4CCN(C(C)=O)CC4)nc3)n2)s1 [GSK1645895] | 0 | 18 | 0 | 0 | 26 | 16 | 12 | 0 | 19 | 10 | 0 | 0 | 0 | 64 | 0 | 0 | 0 | 15 | 60 | 31
Oc1ccc2ncnc(Nc3ccc(OCc4ccccc4)cc3)c2c1 [GI262866] | 0 | 21 | 4 | 0 | 0 | 15 | 0 | 7 | 0 | 21 | 34 | 5 | 20 | 31 | 0 | 0 | 0 | 0 | 0 | 4
c1ccc(-c2ccc3c(-c4ccnc(Nc5ccc6c(c5)OCCO6)n4)cnn3n2)cc1 [GW818941] | 18 | 0 | 19 | 25 | 4 | 15 | 7 | 0 | 0 | 0 | 26 | 11 | 27 | 12 | 0 | 0 | 12 | 8 | 0 | 9
O=c1cc(N2CCOCC2)nc2n(Cc3cccc(Cl)c3)ccn12 [GSK2296823] | 0 | 32 | 0 | 0 | 22 | 14 | 0 | 0 | 0 | 3 | 1 | 0 | 20 | 9 | 0 | 0 | 0 | 20 | 10 | 7
CN1CCC(n2cnc(-c3ccc(F)cc3)c2-c2ccnc(NC3CCNCC3)n2)CC1 [SB-229482] | 32 | 22 | 0 | 12 | 0 | 0 | 0 | 0 | 34 | 40 | 0 | 48 | 0 | 10 | 6 | 0 | 1 | 0 | 0 | 0
O=C(Nc1n[nH]c2nc(-c3ccco3)c(Br)cc12)c1ccc(CN2CCCC2)cc1.O=C(O)[C@H](O)[C@@H](O)C(=O)O [SB-742352] | 8 | 0 | 0 | 8 | 0 | 0 | 0 | 0 | 0 | 0 | 0 | 51 | 0 | 0 | 0 | 0 | 0 | 8 | 0 | 0
COc1ccc(Nc2nccc(N3CCC(NC(=O)c4cccc(NC(C)=O)c4)C3)n2)cc1 (stereo not shown) [GSK1379732] | 23 | 0 | 5 | 0 | 11 | 9 | 0 | 1 | 16 | 1 | 1 | 1 | 0 | 40 | 0 | 0 | 9 | 16 | 0 | 0
Clc1ccc(-c2cc(-c3c[nH]nc3-c3ccccn3)ccn2)cc1 [GW681251] | 0 | 19 | 2 | 0 | 0 | 4 | 0 | 0 | 4 | 8 | 17 | 0 | 23 | 35 | 0 | 0 | 0 | 10 | 0 | 0
C[C@@H]1CCN(C(=O)CO)C[C@@H]1N(C)c1ncnc2[nH]ccc12 | 7 | 15 | 5 | 0 | 0 | 0 | 0 | 0 | 0 | 0 | 0 | 0 | 19 | 2 | 23 | 0 | 0 | 0 | 0 | 0
FC(F)(F)c1ccc(-c2cc(-c3c[nH]nc3-c3ccccn3)ccn2)cc1 [GW599550] | 0 | 24 | 4 | 16 | 20 | 0 | 5 | 0 | 18 | 17 | 14 | 20 | 13 | 39 | 0 | 0 | 25 | 19 | 0 | 8
COc1ccc(NC(=O)c2ccc(-c3cc(-c4nnc(C)o4)ccc3C)cc2)cc1 [GW595885] | 0 | 36 | 0 | 14 | 0 | 0 | 10 | 15 | 0 | 26 | 5 | 0 | 14 | 34 | 0 | 0 | 0 | 10 | 1 | 11
CCCc1ccc(S(=O)(=O)NC2CCN(c3ccnc(Nc4ccc(OC)cc4)n3)C2)cc1 (stereo not shown) [GSK1379737] | 0 | 30 | 0 | 0 | 0 | 0 | 0 | 0 | 0 | 32 | 0 | 0 | 0 | 30 | 0 | 0 | 8 | 0 | 0 | 6
Cn1ccc2ncnc(Nc3ccc(Oc4cccc(Cl)c4)c(Cl)c3)c21 | 0 | 0 | 18 | 20 | 0 | 22 | 0 | 11 | 0 | 33 | 0 | 0 | 0 | 14 | 22 | 0 | 29 | 13 | 0 | 17
Cl.Cl.c1ccc(-c2cc3ccncc3cc2OC2CCNCC2)cc1 [GSK1122999] | 0 | 23 | 16 | 22 | 0 | 13 | 0 | 4 | 17 | 10 | 28 | 27 | 27 | 41 | 0 | 0 | 0 | 17 | 0 | 8
O=C(CCO)NCCn1ccc2ncnc(Nc3ccc(Oc4cccc(C(F)(F)F)c4)c(Cl)c3)c21 | 0 | 0 | 0 | 0 | 0 | 0 | 0 | 0 | 0 | 0 | 0 | 0 | 0 | 0 | 0 | 0 | 0 | 0 | 0 | 13
FC(F)(F)c1ccc(-c2nn3ncccc3c2-c2ccnc(Nc3cccc(C(F)(F)F)c3)n2)cc1 [GW828205] | 15 | 0 | 12 | 0 | 0 | 6 | 0 | 0 | 0 | 14 | 12 | 0 | 1 | 1 | 0 | 0 | 0 | 0 | 0 | 0
Fc1cccc(COc2ccc(Nc3ncnc4cc[nH]c34)cc2Cl)c1 | 0 | 0 | 4 | 0 | 40 | 11 | 11 | 0 | 16 | 24 | 8 | 16 | 9 | 1 | 21 | 16 | 15 | 6 | 0 | 11
